We go through 44 compounds from publication PMC4336329 (PLoS ONE, 2015).

Out of some 310,000 compounds screened, about 14,000 (4.5%) showed an effect of 50% or more. The effect is printed as a negative number. The full list was thinned out, with strong results kept by preference.
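Note: peak tail current of the secondary pulse compared with the same well before compound.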

Sequence of human ether-à-go-go-related gene (hERG) potassium channel (Q12809 whole entry, looked up): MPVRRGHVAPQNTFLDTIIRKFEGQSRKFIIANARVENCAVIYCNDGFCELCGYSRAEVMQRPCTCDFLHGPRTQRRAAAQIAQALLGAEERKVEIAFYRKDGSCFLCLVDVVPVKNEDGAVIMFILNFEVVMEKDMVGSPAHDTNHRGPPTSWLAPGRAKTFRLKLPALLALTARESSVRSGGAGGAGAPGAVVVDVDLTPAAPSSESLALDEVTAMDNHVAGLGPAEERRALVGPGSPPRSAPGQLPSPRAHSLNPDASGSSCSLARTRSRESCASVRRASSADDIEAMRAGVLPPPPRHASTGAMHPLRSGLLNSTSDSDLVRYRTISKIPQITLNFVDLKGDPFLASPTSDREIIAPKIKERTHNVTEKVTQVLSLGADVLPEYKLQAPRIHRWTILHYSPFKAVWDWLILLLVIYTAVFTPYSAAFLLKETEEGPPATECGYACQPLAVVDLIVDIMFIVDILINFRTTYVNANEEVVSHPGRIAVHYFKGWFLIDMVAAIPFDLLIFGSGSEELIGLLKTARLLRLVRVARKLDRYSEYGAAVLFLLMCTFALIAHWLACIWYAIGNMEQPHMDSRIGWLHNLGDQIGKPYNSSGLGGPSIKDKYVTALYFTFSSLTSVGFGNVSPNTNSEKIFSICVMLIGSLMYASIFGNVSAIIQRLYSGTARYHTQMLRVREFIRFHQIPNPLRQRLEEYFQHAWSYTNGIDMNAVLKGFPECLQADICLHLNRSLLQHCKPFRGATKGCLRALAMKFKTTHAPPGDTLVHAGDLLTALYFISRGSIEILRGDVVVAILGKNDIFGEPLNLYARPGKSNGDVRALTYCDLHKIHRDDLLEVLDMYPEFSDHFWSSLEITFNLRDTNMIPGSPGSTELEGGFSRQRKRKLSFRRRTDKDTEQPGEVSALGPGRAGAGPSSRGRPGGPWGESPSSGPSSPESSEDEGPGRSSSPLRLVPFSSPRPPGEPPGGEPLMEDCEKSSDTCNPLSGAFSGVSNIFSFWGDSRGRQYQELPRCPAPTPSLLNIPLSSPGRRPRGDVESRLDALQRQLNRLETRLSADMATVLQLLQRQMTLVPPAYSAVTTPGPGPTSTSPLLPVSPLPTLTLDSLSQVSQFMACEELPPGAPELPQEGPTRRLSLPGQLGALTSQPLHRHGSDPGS

This assay addresses human ether-à-go-go-related gene (hERG) potassium channel (human, UniProt Q12809). Nature of the assay: primary screen, population patch clamp on CHO cells stably expressing hERG; higher = less effect of the substance.
In the case of `O=C(O)c1cc2ccc3ccccc3c2[nH]1`, the “hERG current change (%, negative = inhibition) at 10uM” value was found to be 1.56%.

For `CCCOc1ccc(N2C(=O)C3C(C(C)C)NC4(C(=O)c5ccccc5C4=O)C3C2=O)cc1` (centres unmarked), the “hERG current change (%, negative = inhibition) at 10uM” value was determined as -0.496%.

For the compound `Cn1c(=O)c2c(nc(N3CCN(C(=O)c4ccco4)CC3)n2CCSc2ncccn2)n(C)c1=O`, the “hERG current change (%, negative = inhibition) at 10uM” value is reported as -57.4%.

With `COc1ccccc1NCCC(=O)OCC(=O)NC1CCCC(C)C1C` (centres unmarked), the “hERG current change (%, negative = inhibition) at 10uM” value stood at 9.37%.

In the case of `COCCCNC(=O)CSC1=Nc2ccccc2C2=NC(c3ccccc3)C(=O)N12` (centres unmarked), the “hERG current change (%, negative = inhibition) at 10uM” value stood at -22.2%.

Regarding `Nc1nc(NC(=O)/C=C\C(=O)O)nn1-c1ccccc1`, the “hERG current change (%, negative = inhibition) at 10uM” value came out at 27.8%.

As for `CCN(CCCNC(=O)CCC(=O)N1CCOc2ccccc21)Cc1ccccc1`, the “hERG current change (%, negative = inhibition) at 10uM” value is listed as -62.5%.

On to `CN(CC(=O)Nc1ccc(Cl)c(C(F)(F)F)c1)C(=O)CCN1C(=O)C2CC=CCC2C1=O` (centres unmarked), for which the “hERG current change (%, negative = inhibition) at 10uM” value was -37.2%.

As for `Cc1c(C#N)c(N)nc(Cl)c1C#N`, the “hERG current change (%, negative = inhibition) at 10uM” value is 25.9%.

With `COCCn1c(SCC(=O)NCc2ccc3c(c2)OCO3)nc2ccccc2c1=O`, the “hERG current change (%, negative = inhibition) at 10uM” value is given as -42.4%.

Regarding `CCC1(CCc2ccncc2)C(=O)NC(=O)NC1=O`, the “hERG current change (%, negative = inhibition) at 10uM” value is reported as -4.69%.

Consider `COc1ccc(C(=O)C2CCCN(Cc3cnc(C)s3)C2)c(OC)c1` (centres unmarked), for which the “hERG current change (%, negative = inhibition) at 10uM” value was -42.3%.

As for `CCOC(=O)N1CCN(C(=O)COc2cccc3c2CCN(Cc2ccccc2C)C3=O)CC1`, the “hERG current change (%, negative = inhibition) at 10uM” value came to -40.7%.

Turning to `CCN(CC)C(=O)CSC1=C(C#N)C(c2cccs2)C=C(C)N1` (centres unmarked), the “hERG current change (%, negative = inhibition) at 10uM” value was 14.1%.

`CC(NC(=O)c1ccc(S(=O)(=O)N(C)C)cc1)c1ccccc1` (centres unmarked): the “hERG current change (%, negative = inhibition) at 10uM” value was 0.971%.

Turning to `COc1ccc(-n2c(C)nc3cc(C(=O)N4CCOCC4)ccc32)cc1`, the “hERG current change (%, negative = inhibition) at 10uM” value was found to be -14.1%.

Turning to `COc1ccc(C(=O)CN2C(=O)NC3(CCCc4ccccc43)C2=O)cc1` (centres unmarked), the “hERG current change (%, negative = inhibition) at 10uM” value came to -36.2%.

`CC(C)Cc1cc(CN2CCC(CO)(Cc3ccccc3)CC2)[nH]n1`: the “hERG current change (%, negative = inhibition) at 10uM” value is recorded as -71.6%.

As to `O=C(CSc1nc2scc(-c3ccccc3)c2c(=O)[nH]1)NCCc1ccccc1`, the “hERG current change (%, negative = inhibition) at 10uM” value is on record as -1.09%.

Take `CCCCCC(=O)Nc1nnn(CCC)n1`: the “hERG current change (%, negative = inhibition) at 10uM” value is 4.41%.

As to `O=C(NCCc1ccccc1)C1CCN(Cc2ccccc2F)CC1.O=C(O)C(=O)O`, the “hERG current change (%, negative = inhibition) at 10uM” value stood at 1.53%.

Consider `Cc1ccc(NC(=O)/C(=C/c2cccc(Br)c2)NC(=O)c2ccco2)cc1`, for which the “hERG current change (%, negative = inhibition) at 10uM” value is recorded as -28.1%.

Regarding `CCOc1ccc(/C=N/NC(=O)c2[nH]ncc2Br)c(O)c1`, the “hERG current change (%, negative = inhibition) at 10uM” value is recorded as 4.05%.

In the case of `Cc1cccn2c(=O)nc(SCC(=O)N3CC(C)OC(C)C3)nc12` (centres unmarked), the “hERG current change (%, negative = inhibition) at 10uM” value is on record as 1.96%.

As for `CCOC(=O)N1CCN(C(=O)Cn2ncc3c2-c2ccccc2OC3)CC1`, the “hERG current change (%, negative = inhibition) at 10uM” value is listed as -3.57%.

With `CCOC(=O)c1c(N2CCN(c3ccccc3)CC2)cc(C)nc1C.O=C([O-])C(=O)[O-]`, the “hERG current change (%, negative = inhibition) at 10uM” value is given as -72%.

For `COc1ccc(C(=O)N2CCOCC2)cc1S(=O)(=O)N1CCCc2ccccc21`, the “hERG current change (%, negative = inhibition) at 10uM” value is reported as -31.4%.

Regarding `CCOC(=O)/C=C1\SCC(=O)N1CC(=O)NC(c1ccccc1)c1ccccc1`, the “hERG current change (%, negative = inhibition) at 10uM” value is on record as -52.2%.

In the case of `CC(C)/C=C/CN1CCC(Oc2ccc(C(=O)N3CCCC3)cc2)CC1`, the “hERG current change (%, negative = inhibition) at 10uM” value was -35.3%.

In the case of `COC(=O)c1ccc(CN2CCCC(C(=O)c3ccccc3OC)C2)cc1` (centres unmarked), the “hERG current change (%, negative = inhibition) at 10uM” value was -43.1%.

Take `COc1ccc(C(=O)N(CCc2ccccc2)Cc2cccs2)c(OC)c1`: the “hERG current change (%, negative = inhibition) at 10uM” value is given as -15.9%.

In the case of `CC(=O)c1ccc(C(=O)N2CCCC(N3CCN(c4ccc(F)cc4)CC3)C2)s1` (centres unmarked), the “hERG current change (%, negative = inhibition) at 10uM” value was -63.7%.

With `COC(=O)c1ccc(-n2c(C)cc(C(=O)COC(=O)CC3Sc4ccccc4NC3=O)c2C)cc1` (centres unmarked), the “hERG current change (%, negative = inhibition) at 10uM” value is reported as 28.5%.

Turning to `Cc1cccc(C)c1NC(=O)c1cccc2c1C(=O)N(C1CCCCC1)C2`, the “hERG current change (%, negative = inhibition) at 10uM” value is recorded as -7.01%.

Take `CC(C)C[C@H](NC(=O)c1[nH]cnc1C(=O)N[C@@H](C)c1ccccc1)C(=O)OC(C)(C)C`: the “hERG current change (%, negative = inhibition) at 10uM” value is on record as 12.5%.

Consider `CCN1CCCC1CN(Cc1cc2c(C)cc(C)cc2[nH]c1=O)C(=O)NC1CCCCC1` (centres unmarked), for which the “hERG current change (%, negative = inhibition) at 10uM” value was -76%.

Regarding `COC(=O)Cc1[nH]n(-c2nc3ccccc3s2)c(=O)c1C(C)=O`, the “hERG current change (%, negative = inhibition) at 10uM” value is reported as 21.6%.

Consider `O=C(CSc1nc2ccccc2c(=O)n1CCCO)NCc1ccccc1`, for which the “hERG current change (%, negative = inhibition) at 10uM” value is -41.5%.

With `COC(=O)c1ccc(CN2CCCC(C(=O)Nc3cccc(-n4cnnn4)c3)C2)cc1` (centres unmarked), the “hERG current change (%, negative = inhibition) at 10uM” value is -47.7%.

As to `COc1cc(NC(=S)N2CCN(S(=O)(=O)c3ccc(C)cc3)CC2)cc(OC)c1`, the “hERG current change (%, negative = inhibition) at 10uM” value is -4.7%.

Regarding `Nc1nc(CN2CCN(Cc3ccccc3)CC2)nc(Nc2ccc3c(c2)OCCO3)n1`, the “hERG current change (%, negative = inhibition) at 10uM” value is -74.8%.

Take `CCN1CCN(C(=S)Nc2ccc3nc(N4CCN(CC)CC4)cc(C)c3c2)CC1`: the “hERG current change (%, negative = inhibition) at 10uM” value is -13.9%.

Consider `COc1ccc(CCNC(=O)C(=O)NCCCN2CCOCC2)cc1`, for which the “hERG current change (%, negative = inhibition) at 10uM” value is on record as 7.99%.

Regarding `Cl.O=C(c1coc2ccc(O)c(CN3CCOCC3)c12)C1CC1`, the “hERG current change (%, negative = inhibition) at 10uM” value was 12.3%.
